Data reported in PubChem BioAssay (NCI).
Compounds without any hit were thinned out: in the full panel of roughly 83,000, 20% have a hit.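 The test compound was applied at a single concentration to cells in 96-well plates for 48 hours, and percent growth was recorded.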 A number with no mark means an inactive call. The source made the active and inactive calls. The calls were made as follows: active = growth percent below 10; inactive = the rest.

Assays:
Assay in all cases: NCI-60 one-dose screen, 48 h (100 = growth as untreated, 0 = no growth, -100 = all killed)
Details in all cases: 10 µM unless noted
T-47D breast = tested on: T-47D breast
BT-549 breast = tested on: BT-549 breast
MDA-MB-435 melanoma = tested on: MDA-MB-435 melanoma
SW-620 colon = tested on: SW-620 colon
MCF7 breast = tested on: MCF7 breast
HCT-116 colon = tested on: HCT-116 colon
HCC-2998 colon = tested on: HCC-2998 colon
KM12 colon = tested on: KM12 colon

SMILES	growth (T-47D breast)	growth (BT-549 breast)	growth (MDA-MB-435 melanoma)	growth (SW-620 colon)	growth (MCF7 breast)	growth (HCT-116 colon)	growth (HCC-2998 colon)	growth (KM12 colon)
Cc1nc(Sc2nc3ccc([N+](=O)[O-])cc3s2)sc1C	27%	-10.4% (active)	29.6%	11.5%	1.58% (active)	2.1% (active)	71.3%	36.6%
O=C(O)c1ccc2c(c1)C(=O)c1ccccc1C2=O	99.7%	107%	102%	97%	97.7%	106%	104%	98.9%
CCc1cccc(CC)c1N1C(=O)C=CC1=O	102%	116%	111%	108%	110%	88.5%	117%	110%
O=C1C=CC(=O)N1c1ccccc1	99.8%	97.1%	109%	80.9%	106%	75.1%	98.7%	103%
CCCCC(CCc1ccc([N+](=O)[O-])cc1)(C(C)=O)C(=O)OCC (centres undefined)	90%	117%	100%	91.4%	91.1%	92.2%	109%	92%
CC(C)(C)c1ccc(CCO)cc1	106%	86.1%	89%	114%	101%	99.7%	95.2%	115%
O=C(O)c1cc2c(s1)C(=O)c1sccc1C2=O	36%	-89.8% (active)	-99.6% (active)	-3.95% (active)	-56.6% (active)	-27.7% (active)	8.88% (active)	79.9%
Cc1ccc2c(c1)sc(-c1ccc(N(C)C)cc1)[n+]2C	1.38% (active)	11.9%	9.68% (active)	12.3%	3.8% (active)	-8.72% (active)	2.49% (active)	5.09% (active)
Cn1c(-c2ccccc2)c(/C=C/C2=[N+](C)c3ccccc3C2(C)C)c2ccccc21	-3.22% (active)	22.1%	2.09% (active)	14.3%	4.58% (active)	9.76% (active)	27%	-22.8% (active)
NC(=S)N/N=C\c1nccc2c(N)cccc12	11%	41%	30.3%	37.2%	22.1%	19.2%	44.4%	26.7%
CC[n+]1ccc(Nc2ccc(NC(=O)c3ccc(Nc4cc[n+](CC)c5ccc([N+](=O)[O-])cc45)cc3)cc2)cc1	46.3%	92.6%	74.4%	92.8%	36.7%	65.4%	104%	65.5%
COC(=O)Nc1nc2ccc(C3(c4ccc(F)cc4)OCCO3)cc2[nH]1	47.1%	47.5%	-53.3% (active)	30.7%	15.7%	25.2%	16.7%	25.6%
CCCCN(CCCC)CCCCCCCCCCO	94.6%	102%	107%	103%	99%	90.2%	103%	103%
Cc1cc(C)c(C#N)c(Sc2nc(C)c([N+](=O)[O-])c(C)c2C#N)n1	68.7%	43.1%	42.9%	19.2%	26.4%	9.65% (active)	100%	60.8%
CC1(C)CCCC2=C1C(=O)N(SC(Cl)(Cl)Cl)C2=O	66.9%	95.8%	92.1%	88%	67.3%	75.5%	96.5%	101%
COc1ccc(C(Cn2ccnc2)Sc2ccc(Cl)c(Cl)c2)cc1 (centres undefined)	79.3%	73.2%	84.1%	80.9%	79.6%	48.5%	108%	73.7%
CCOC(=O)C1(C)CCCC1N (centres undefined)	105%	116%	103%	106%	104%	111%	115%	98.5%

SMILES	growth (T-47D breast)	growth (BT-549 breast)	growth (MDA-MB-435 melanoma)	growth (SW-620 colon)	growth (MCF7 breast)	growth (HCT-116 colon)	growth (HCC-2998 colon)	growth (KM12 colon)
CCC1CCCCN1C(=S)N/N=C(\C)c1ccccn1 (centres undefined)	4.58% (active)	30.8%	3.24% (active)	9.32% (active)	13%	5.51% (active)	17.9%	4.56% (active)
CC(=O)OC1CC2CCC1(C)C2(C)C (centres undefined)	99.2%	112%	96.4%	98.1%	103%	107%	108%	104%
O=C(/C=C/C(Cl)(Cl)Cl)Nc1ccc(Cl)cc1	94.6%	102%	105%	110%	99.8%	104%	108%	132%
COc1cccc2c1C(=O)c1c(O)c3c(c(O)c1C2=O)C[C@@](O)(C(=O)CO)C[C@@H]3OC1CC(OC(C)=O)C(OC(C)=O)C(C)O1 (some centres undefined)	-27.3% (active)	-39.7% (active)	7.04% (active)	3.7% (active)	4.45% (active)	-80% (active)	-72% (active)	-39% (active)
CCN(CC)CC(O)c1cc(-c2ccc(Cl)cc2)nc2cc(Cl)ccc12 (centres undefined)	12.9%	81.6%	13.1%	31.5%	-28.4% (active)	-0.822% (active)	26.4%	-36.6% (active)
O=C(c1ccccc1)C(Br)[N+](=O)[O-] (centres undefined)	65.3%	92.6%	96%	38.8%	58.8%	63%	111%	100%
Oc1c(Cl)cc(Cl)cc1C=NCC1CCC(CN=Cc2cc(Cl)cc(Cl)c2O)CC1 (centres undefined)	71.4%	90.4%	88.8%	116%	78.1%	74.9%	107%	93.6%
COC(=O)[C@]1(C)CCC[C@]2(C)c3ccc(C(C)C)cc3C(=O)[C@@H](Br)[C@@H]12	53.1%	116%	91.8%	86.3%	57.6%	85.3%	106%	104%
O=C1C=CC(=O)N1c1cccc2c1CCCC2	86.5%	112%	88.5%	99.6%	88.3%	95%	118%	109%
CCOC(=O)C1=NN(c2ccccc2)C(=O)/C1=C\N1C(=O)/C(=C/c2cccc(O)c2)SC1=S	93%	97%	109%	97.6%	91.8%	88.8%	99.8%	100%
NC1=C(Br)C(=O)c2ncccc2C1=O	15.3%	-81.2% (active)	-96.2% (active)	-88.4% (active)	-57.2% (active)	-46.4% (active)	26.9%	24.5%
Nc1cc(-c2ccccc2)ccc1O	88.3%	79.3%	111%	121%	102%	98.1%	83.8%	102%
O=C1C=CC(=O)N1c1cc(Cl)c(Cl)cc1Cl	103%	97.9%	106%	110%	87.8%	90%	103%	106%
CCCN(CCC)C(=O)c1ccc(C)cc1	78.5%	102%	104%	94.9%	92.1%	98.3%	87.4%	102%
CCc1cnc2ccccc2c1/C=C/c1ccc(N(C)C)cc1	31.3%	49.8%	7.56% (active)	32.1%	20%	24.6%	68.4%	25.5%
O=C(Nc1ccc(Cl)c(Cl)c1)Nc1ccccc1O	50.7%	105%	76.2%	90.1%	51.9%	60.7%	80.4%	96.5%
